Test [1] in a line: qHTS assay for small molecule agonists of the p53 signaling pathway (AID 651631; calls by dose curve; further: nearly all actives have a fitted effect of over 15% in size; further: potency means the concentration at half of the fitted maximal effect). The essentials: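 Readout was fluorescence from the LiveBLAzer FRET substrate, applied for 2 h at room temperature after 16 h compound exposure at 37 °C. Cells were the p53RE-bla HCT-116 line, with beta-lactamase driven by p53 response elements.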
Test [2] can be described thus: qHTS assay for small molecules that induce genotoxicity in human embryonic kidney cells expressing luciferase-tagged ATAD5 (AID 651632). Further: nearly all actives have a fitted effect of over 15% in size. The essentials: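 DMSO vehicle served as the control. HEK293T reporter cells, 16 hr at 37C, then 30 min Amplite at room temperature; ATAD5 induction is measured as luciferase activity.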
Test [3] in a line: qHTS assay for small molecule agonists of the p53 signaling pathway - cell viability (AID 651633; calls by dose curve; further: nearly all actives have a fitted effect of over 30% in size; further: potency means the concentration at half of the fitted maximal effect). An outline of the steps: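 p53RE-bla cells, seeded at 4,000 per well and rested 5 h at 37 C/5% CO2, received compounds in DMSO for 16 h at 37 C. CellTiter-Glo was then added, and luminescence was read after 30 min at room temperature to gauge cytotoxicity.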
For orientation: In qHTS, concentration-response curves come from the screen itself.

Test [4] in a line: qHTS assay for small molecules that induce genotoxicity in human embryonic kidney cells expressing luciferase-tagged ATAD5 - cell viability (AID 651634; calls by dose curve; further: nearly all actives have a fitted effect of over 25% in size). An outline of the steps:
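Here HEK293T cells with the ATAD5 luciferase reporter are incubated with test compounds for 15.5 hr, and cytotoxicity is then gauged by measuring protease activity in live cells using fluorescence.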

Test [5] can be described thus: qHTS assay for small molecule disruptors of the mitochondrial membrane potential - cell viability (AID 720634; calls by dose curve; further: nearly all actives have a fitted effect of over 20% in size; further: potency means the concentration at half of the fitted maximal effect). An outline of the steps: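 Viability of HepG2 cells is scored from ATP content by luminescence; cells are exposed to compound for 1 hr at 37 C and 5% CO2, then dosed with m-MPI dye before the CellTiter-Glo reagent.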
Test [6] in a line: qHTS assay for small molecule disruptors of the mitochondrial membrane potential (AID 720635). Further: potency means the concentration at half of the fitted maximal effect. An outline of the steps: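 HepG2 cells (2,000/well) attached overnight at 37C, then took compound for 1 hr at 37C, 5% CO2. Mito-MPS dye was added for 30 min; fluorescence was read at 490/535 nm (monomers) and 540/590 nm (aggregates).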
Test [7] has as its target Glucocorticoid receptor (Homo sapiens) (UniProt P04150). Briefly: qHTS assay to identify small molecule antagonists of the glucocorticoid receptor (GR) signaling pathway (AID 720692; active means well fitted inhibition curve with a large enough effect in the signal ratio in the repeat runs, not every such curve was filed as active; the % refers to the signal ratio; further: potency means the concentration at half of the fitted maximal effect). The essentials:
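In a 1536-well cell format, compounds were added 4 h after seeding GR-bla HeLa cells, together with dexamethasone at 5 nM final; reporter activity was measured by FRET-substrate fluorescence following 18 h at 37 C.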

The nature of test [8]: qHTS assay to test for compound auto fluorescence at 590 nm (red) in HepG2 cells (AID 720674). The essentials: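 Rose Bengal sodium served as the red fluorophore standard. HepG2 monolayers (overnight attachment, MEM with 10% FBS) were exposed to test compounds for 1 hr at 37 C and read at Ex 540/Em 590 nm.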
Test [9] is described as follows: qHTS assay to test for compound auto fluorescence at 460 nm (blue) in HEK293 cells (AID 720678). The essentials: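 HEK293 cells (2,000/well, medium with 10% dialyzed FBS) attached 4-5 hr, then exposed to compound overnight at 37C, 5% CO2. Blue fluorescence read at 405/460 nm, with triamterene as reference fluorophore.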
A short description of test [10]: qHTS assay to test for compound auto fluorescence at 590 nm (red) in HEK293 cells (AID 720679). An outline of the steps:
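HEK293 cells (2,000/well, 10% dialyzed FBS) attached 4-5 hr, then dosed with compound or DMSO and incubated overnight at 37C, 5% CO2. Red fluorescence read at 540/590 nm, Rose Bengal sodium as reference fluorophore.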

Test [11] in a line: qHTS assay to test for compound auto fluorescence at 535 nm (green) in HEK293 cells (AID 720680).
Test [12] can be described thus: qHTS assay to test for compound auto fluorescence at 535 nm (green) in HEK293 cell free culture (AID 720682). An outline of the steps:
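Compounds were pin-transferred into cell-free DMEM with 10% FBS, and green fluorescence was read at excitation 485 nm and emission 535 nm. Intensities were expressed as fluorescein-equivalent values.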

Test [13] can be described thus: qHTS assay to test for compound auto fluorescence at 590 nm (red) in HEK293 cell free culture (AID 720683). The essentials:
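Tox21 10K library compounds were pinned into cell-free DMEM with 10% FBS and fluorescence was read at excitation 540 nm. Activity is expressed as Rose Bengal sodium equivalency.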

The nature of test [14]: qHTS assay to test for compound auto fluorescence at 590 nm (red) in HepG2 cell free culture (AID 720684). An outline of the steps: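 Readout: intrinsic compound fluorescence at 590 nm emission after 540 nm excitation, scaled to Rose Bengal sodium. Matrix was cell-free MEM with 10% FBS; DMSO vehicle wells served as control.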
Test [15] can be described thus: qHTS assay to test for compound auto fluorescence at 460 nm (blue) in HepG2 cell free culture (AID 720685). The essentials:
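Cell-free plates of MEM plus 10% FBS received 23 nL compound or DMSO vehicle; blue-channel (405/460 nm) intensity scored against triamterene as reference fluorophore.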

Test [16] can be described thus: qHTS assay to test for compound auto fluorescence at 535 nm (green) in HepG2 cell free culture (AID 720686).
A short description of test [17]: qHTS assay to test for compound auto fluorescence at 460 nm (blue) in HepG2 cells (AID 720687). The essentials: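 Cells (2,000/well in MEM with 10% FBS) attached overnight at 37 C, then were exposed to compound or DMSO for 1 hr at 37 C, 5% CO2. Fluorescence read at Ex/Em 405/460 nm, expressed as triamterene-equivalent signal.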
Test [18] in a line: qHTS assay to test for compound auto fluorescence at 535 nm (green) in HepG2 cells (AID 720675).
A short description of test [19]: qHTS assay to test for compound auto fluorescence at 460 nm (blue) in HEK293 cell free culture (AID 720681). The essentials:
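Test compounds were pinned into cell-free culture medium (DMEM with 10% FBS) and fluorescence was read directly at Ex/Em 405/460 nm. Signals were expressed as fluorescence equivalents of triamterene, with DMSO vehicle as control.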

The target in test [20] is Glucocorticoid receptor (Homo sapiens) (UniProt P04150). Briefly: qHTS assay to identify small molecule agonists of the glucocorticoid receptor (GR) signaling pathway (AID 720691; active means well fitted activation curve with a large enough effect in the signal ratio in the repeat runs, not every such curve was filed as active; the % refers to the signal ratio). The essentials: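 Compounds in DMSO, alongside positive controls, were added to GR-bla HeLa reporter cells and incubated 18 h at 37 C; GRE-driven beta-lactamase was detected by fluorescence after 2 h with FRET substrate at room temperature.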

Values joined by “and” are separate entries in the source; they are usually repeats but may differ in a detail not shown here. Equal entries are not always repeated. Records with an inconclusive call do not appear. Some structures have more than one record in an assay (separate samples or runs), and their calls can disagree. Active and inactive are the calls of the source. Unless noted, the call rests on the fitted dose curve; in most records, active means well fitted curve in the direction sought with a large enough effect in the repeat runs; inconclusive means weak or mixed curves; inactive means no such curve, though single readings can be large; an effect the other way counts as inactive or inconclusive.

Sequence of Glucocorticoid receptor (Homo sapiens) (P04150 whole entry, looked up): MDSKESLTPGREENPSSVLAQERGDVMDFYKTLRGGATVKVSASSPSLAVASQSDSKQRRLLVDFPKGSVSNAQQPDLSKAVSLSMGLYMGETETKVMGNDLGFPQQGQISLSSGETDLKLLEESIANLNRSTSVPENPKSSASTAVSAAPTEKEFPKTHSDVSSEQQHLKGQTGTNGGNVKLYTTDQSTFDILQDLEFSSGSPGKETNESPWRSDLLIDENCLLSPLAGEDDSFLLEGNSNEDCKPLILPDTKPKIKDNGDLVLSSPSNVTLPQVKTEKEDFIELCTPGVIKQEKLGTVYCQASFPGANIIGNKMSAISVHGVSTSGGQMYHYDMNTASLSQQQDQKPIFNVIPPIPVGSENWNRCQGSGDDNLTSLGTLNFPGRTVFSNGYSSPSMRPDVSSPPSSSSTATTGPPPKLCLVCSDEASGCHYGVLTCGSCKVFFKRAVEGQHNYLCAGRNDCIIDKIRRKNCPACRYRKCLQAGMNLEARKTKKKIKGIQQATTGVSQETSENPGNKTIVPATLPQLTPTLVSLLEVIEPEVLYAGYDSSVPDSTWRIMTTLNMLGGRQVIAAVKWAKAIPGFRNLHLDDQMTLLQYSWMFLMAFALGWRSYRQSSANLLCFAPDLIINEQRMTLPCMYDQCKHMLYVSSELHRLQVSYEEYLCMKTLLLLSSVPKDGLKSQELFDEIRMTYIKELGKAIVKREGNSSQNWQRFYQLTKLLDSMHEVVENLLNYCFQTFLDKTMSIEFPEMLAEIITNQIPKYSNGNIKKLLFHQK

Regarding `OCC(O)CO`, the Potency entry in test [1], in test [2], in test [3], in test [4], in test [5] and in test [6] was “inactive” throughout. Also, the Potency result in [7] was “inactive”.

For the molecule `O=Cc1ccco1`, the Potency entry in test [1], in test [2], in [3], in [4], in test [5] and in test [6] was “inactive” in each case. The molecule was classed as inactive in test [8], in test [9], in test [10], in [11], in test [12] and in test [13]. Further, the outcome in test [14], in test [15], in [16] and in test [17] was inactive.

On to `O=P(O)(O)CCCl`, for which the Potency entry in [1], in test [2], in test [3], in [4], in test [5] and in test [6] was “inactive” each time. Further, the result in test [8], in test [9], in test [10], in [12], in test [13] and in [14] was inactive. Further, the molecule was called inactive in test [15], in [16] and in test [17].

Turning to `c1nc[nH]n1`, the Potency result in [1], in test [2], in [3], in test [4], in test [5] and in [6] was “inactive” in each case. Further, in test [7], the Potency result was “inactive”. The molecule was called inactive in test [9], in test [10], in [12], in [13], in test [14] and in [15]. Moreover, the outcome in test [16] and in test [17] was inactive.

With `O=c1oc2ccccc2c(O)c1C(CC(O)c1ccc(-c2ccc(Br)cc2)cc1)c1ccccc1` (stereo unspecified), the Potency in test [1] is 21.1 µM (active) and 46 µM (active); in [3], 9.44 µM (active) and 51.6 µM (active); in [5] it was 6.68 µM (active); in test [6] it was 6.68 µM (active) and 23 µM (active). Moreover, the Potency result in [2] and in [4] was “inactive” each time. The outcome in [8], in test [18], in [9], in [10], in test [11] and in [19] was inactive. The outcome in test [12], in [13], in test [14], in test [15], in [16] and in [17] was inactive.

For the molecule `C#C[C@]1(O)CC[C@H]2[C@@H]3CCC4=CC(=O)CC[C@]4(C)[C@H]3CC[C@@]21C`, the Potency result in test [1], in test [2], in test [3], in test [4], in test [5] and in test [20] was “inactive” throughout. The outcome in test [8], in test [9], in [10], in test [19], in test [12] and in test [13] was inactive. Besides, the molecule was classed as inactive in test [14], in [15], in [16] and in test [17]. Further, in [7], the Potency is 1.69 µM (active).

Consider `CC(C)C(=O)OCC(C)(C)C(OC(=O)C(C)C)C(C)C` (stereo unspecified), for which the Potency entry in [1], in test [2], in test [4], in [5] and in [7] was “inactive” each time. In addition, in [3], the Potency was 30.9 µM (active) and inactive. Also, the outcome in test [9], in test [10], in [11], in test [19], in test [12] and in [13] was inactive. Moreover, the molecule was called inactive in test [14], in [15], in [16] and in test [17].

For `CC(C)NC(C)C`, the Potency entry in test [1], in test [2], in [3], in test [4], in [5] and in test [6] was “inactive” throughout. The Potency result in test [20] and in test [7] was “inactive” in each case. Besides, the molecule was classed as inactive in [9], in test [10], in test [11], in [12], in test [13] and in test [14]. Moreover, the molecule was classed as inactive in [15], in test [16] and in [17].

The record behind these values is PubChem BioAssay (Tox21).
